From PubChem BioAssay (NCI)
Compounds without any hit were thinned out: in the full panel of roughly 83,000, 20% have a hit.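 Results are percent growth after 48 hours of single-concentration exposure. 100 means growth as in untreated cells, lower positive values show inhibition; negative values down to -100 show cell death.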 Values without a mark were called inactive. Active and inactive are the calls of the source. How the source made its calls: active means growth percent below 10; inactive means the rest.

Key:
Test in all cases: NCI-60 one-dose screen, 48 h (100 = growth as untreated, 0 = no growth, -100 = all killed)
Details in all cases: 10 µM unless noted
DU-145 prostate = system: DU-145 prostate
K-562 leukemia = system: K-562 leukemia
MALME-3M melanoma = system: MALME-3M melanoma
MDA-MB-231 breast = system: MDA-MB-231 breast
RXF 393 renal = system: RXF 393 renal
SF-268 CNS = system: SF-268 CNS
SF-295 CNS = system: SF-295 CNS
SF-539 CNS = system: SF-539 CNS
UACC-257 melanoma = system: UACC-257 melanoma
M14 melanoma = system: M14 melanoma
HCT-15 colon = system: HCT-15 colon
HT29 colon = system: HT29 colon
SNB-75 CNS = system: SNB-75 CNS
U251 CNS = system: U251 CNS
PC-3 prostate = system: PC-3 prostate
SK-MEL-5 melanoma = system: SK-MEL-5 melanoma
SK-MEL-28 melanoma = system: SK-MEL-28 melanoma
UACC-62 melanoma = system: UACC-62 melanoma
LOX IMVI melanoma = system: LOX IMVI melanoma

SMILES	growth (DU-145 prostate)	growth (K-562 leukemia)	growth (MALME-3M melanoma)	growth (MDA-MB-231 breast)	growth (RXF 393 renal)	growth (SF-268 CNS)	growth (SF-295 CNS)	growth (SF-539 CNS)	growth (UACC-257 melanoma)	growth (M14 melanoma)	growth (HCT-15 colon)	growth (HT29 colon)	growth (SNB-75 CNS)	growth (U251 CNS)	growth (PC-3 prostate)	growth (SK-MEL-5 melanoma)	growth (SK-MEL-28 melanoma)	growth (UACC-62 melanoma)	growth (LOX IMVI melanoma)
COP(=O)(OC)c1nnn(-c2cccc([N+](=O)[O-])c2)c1C	111%	102%	105%	113%	118%	98.2%	111%	93.3%	105%	104%	106%	105%	93.6%	99.7%	98.7%	100%	113%		
CC1=C(C(=O)n2c3ccccc3c3ccccc32)C(c2cccc([N+](=O)[O-])c2)C(C(=O)n2c3ccccc3c3ccccc32)=C(C)N1	103%	95.8%	88.9%	85%	111%	89.3%	102%	98.6%	106%	100%	81.9%	104%	82.9%	89.5%	80.7%	93.7%	103%	87.6%	87.1%
CC(C)(C)c1cc(C=Nc2cccc(C(F)(F)F)c2)c(O)c(C(C)(C)C)c1	107%	70.2%	108%	98.3%	94.3%	90.1%	97.4%	101%	78.7%	100%	83.7%	81%	83.6%	77.6%	80.2%	99.9%	107%	101%	101%
Cn1cc(-c2csc(-c3cn(C)c4ccc(Br)cc34)n2)c2cnccc21	-88.6% (active)	-67% (active)	-91.3% (active)	-84.7% (active)	-87.2% (active)	-73.8% (active)	-78.2% (active)	-93.1% (active)	-23.2% (active)	-80.4% (active)	-78.6% (active)	-76.2% (active)	-93.6% (active)	-80.4% (active)	-74.9% (active)	-55.7% (active)	-96% (active)	-78% (active)	-92.1% (active)
O=C1NC(=C(Cl)Cl)/C(=N/S(=O)(=O)NCCc2c[nH]c3ccccc23)N1	92.3%	55%	70%	44.8%	81.9%	21.4%	98.7%	25.1%	73.9%	83.8%	98.6%	15%	78.5%	33.8%	83.5%	74.3%	84%	61.2%	29.8%
Cc1cc(C)cc(Nc2ccc([N+](=O)[O-])c(NCCN3CCOCC3)n2)c1	-1.87% (active)	7.21% (active)	60.5%	31.2%	58.4%	25.1%	15.7%	-11.3% (active)	76.1%	1.99% (active)	11.5%	13.4%	31.3%	20.8%	17.2%	-20.3% (active)	60.9%	36.6%	15.7%
Cn1cc(-c2csc(-c3cn(C(=O)OC(C)(C)C)c4ccccc34)n2)c2ccnc(Cl)c21	74.1%	68.1%	90%	38.3%	63.6%	71.8%	62.4%	68.3%	59.5%	79%	39.1%	35.4%	46.8%	34.1%	40.5%	81.4%	81.2%	78.2%	52.8%
N#CC(C#N)N=Nc1ccc(Cl)cc1Cl	80.8%	40.7%	77.3%	68.2%	116%	103%	100%	74.7%	87.3%	81.8%	85%	81.8%	89.3%			99.8%	70.3%	69.6%	94.8%
COc1ccc(C2=CN3CC=CCC3CC2=O)cc1 (configuration not stated)	100%	105%	116%	98.3%	100%	101%	104%	104%	71.6%	99.5%	108%	84.5%	103%	91.4%	81.9%	96.4%	112%	99.5%	99.8%
COc1cccc2c(N=NC(=O)c3ccc(S(N)(=O)=O)cc3)c(O)[nH]c12	115%	98.5%	103%	102%	106%	106%	102%	102%	107%	102%	98.8%	106%	95.1%	101%	99.1%	99.4%	112%	99.8%	
N#C/C(=C\c1ccc(Br)cc1)c1cc2ccccc2[nH]1	104%	86.4%	99.3%	79.5%	115%	102%	95.6%	93.3%	100%	101%	94%	109%	104%	95.1%	84.7%	97.4%	103%		95.3%
CC(C)C[C@@H](C(=O)N[C@H](C(=O)OC1CCCC1)c1ccccc1)[C@H](O)C(=O)NO	68.3%	22.7%	38.3%	9.77% (active)	7.55% (active)	88.9%	60.8%	52.2%	36%	54.5%	58.4%	58%	101%	45.7%	49.6%	59.8%	63.2%	68.8%	54.2%
CCNC(=O)Oc1ccc(/C(=C(/C)Cc2ccc(OC)cc2)c2ccc(OCCN3CCCCCC3)cc2)cc1	92.2%	5.8% (active)	109%	64.1%	68.3%	74.5%	88.4%	96.4%	76.7%	68.3%	18.7%	2.15% (active)	77.4%	45.1%	63.8%	66.2%	75.3%	73.2%	-22% (active)
CN1CCN(Cc2cc(NC(=O)c3cccc(C#Cc4cccc5[nH]nc(N)c45)c3)cc(C(F)(F)F)c2)CC1	33.9%	-42.3% (active)	-54.7% (active)	-31% (active)	-9.77% (active)	40.5%	26.3%	-55.6% (active)	57.8%	-53.1% (active)	10.8%	-15.8% (active)	22.9%	22.2%	27.4%	-5.74% (active)	-60.5% (active)	12.1%	-90.1% (active)
Cn1cc(-c2nc(-c3c[nH]c4ccncc34)cs2)c2cc(Br)ccc21	-95.9% (active)	-54.2% (active)	-79.2% (active)	-80.7% (active)	-94.4% (active)	-73.7% (active)	-78% (active)	-98% (active)	-46.4% (active)	-74.2% (active)	-85.4% (active)	-81.9% (active)	-97% (active)	-84.1% (active)	-86.4% (active)	-47.9% (active)	-91.3% (active)	-86.7% (active)	
C[C@H]1[C@H](C)CC[C@]2(C(=O)O)CC[C@]3(C)C(=CC[C@@H]4[C@@]5(C)C[C@@H](Cc6cn([C@@H]7O[C@H](CO)[C@@H](O)[C@H](O)[C@H]7O)nn6)[C@H](O)C(C)(C)[C@@H]5CC[C@]43C)[C@H]12	105%	95.4%	108%	102%	118%	103%	98.8%	109%	90.2%	93.9%	102%	98.4%	88%	92.9%	89.8%	94.2%	101%	98.4%	99%
